Bioassay records deposited in PubChem by National Center for Advancing Translational Sciences (NCATS).
Rows were chosen to be rich in hits. Some 18% of all compounds tested hit in one or more screens of this group.
TDP1 cell noCPT: qHTS for Inhibitors of human tyrosyl-DNA phosphodiesterase 1 (TDP1): qHTS in cells in absence of CPT. Potency, µM (top dose mostly 46.2 µM), without a hit: at the top dose activity change, negative = growth inhibition, actives largely listed as inhibitors. 15% of 420,000 active. DT40 Tdp1-/- hTDP1 cells, no CPT, ATP luminescence, 48 h; note: potency is the fitted concentration of half-maximal effect; nearly all actives have a fitted effect of over 55% in size
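Camptothecin absent (DMSO only). Human TDP1-complemented DT40 knockout cells, 400 cells/well, 37 °C for minimum 48 hr; ATP measured via CellTiter-Glo, 30 min dark incubation, luminescence.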
TDP1 cell CPT: DT40-hTDP1 cell growth loss with CPT | chicken DT40 Tdp1-/-;hTDP1 cells + 20 nM CPT, ATP luminescence, 48 h | Potency, µM (highest dose often 46.2 µM), for inactives: at the top dose activity change, negative = growth inhibition, usual class: inhibitors | 12% of 420,000 active | AID 686979; note: potency is the fitted concentration of half-maximal effect; nearly all actives have a fitted effect of over 55% in size
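Chicken DT40 Tdp1-/- cells stably complemented with human TDP1 were seeded at 400 cells/well in medium containing 20 nM camptothecin, exposed to pin-transferred compounds, and grown at 37 °C for at least 48 hr. Viability was read as ATP luminescence.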
RORg inh: ROR gamma (mouse) transcription inhibition. P51450. Drosophila S2 Gal4-RORgamma UAS-luciferase reporter, 20 h. Potency, µM (doses to about 53.6 µM), without a hit: top-dose activity change, negative = inhibition, usual class: inhibitors. 5.4% of 310,000 active. AID 2551; note: potency is the fitted concentration of half-maximal effect; nearly all actives have a fitted effect of over 60% in size
Target sequence (P51450 whole entry, looked up, the tested form may be a part): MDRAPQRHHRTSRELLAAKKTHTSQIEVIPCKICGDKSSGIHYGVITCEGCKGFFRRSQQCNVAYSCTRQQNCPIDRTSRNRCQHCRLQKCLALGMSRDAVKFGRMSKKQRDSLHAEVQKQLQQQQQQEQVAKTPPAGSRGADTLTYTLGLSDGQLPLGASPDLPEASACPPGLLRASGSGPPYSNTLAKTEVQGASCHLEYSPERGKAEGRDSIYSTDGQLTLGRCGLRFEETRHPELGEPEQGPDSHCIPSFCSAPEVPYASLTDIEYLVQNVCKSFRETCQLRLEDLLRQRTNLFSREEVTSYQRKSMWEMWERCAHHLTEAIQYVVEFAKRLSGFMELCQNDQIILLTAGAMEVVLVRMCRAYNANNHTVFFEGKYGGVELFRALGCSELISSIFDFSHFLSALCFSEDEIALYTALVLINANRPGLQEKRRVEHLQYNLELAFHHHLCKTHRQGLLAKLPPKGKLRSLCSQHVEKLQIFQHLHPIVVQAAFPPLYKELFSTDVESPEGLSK
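A Gal4/UAS one-hybrid system in insect cells: metallothionein-promoter Gal4–ROR gamma fusion plus Photinus luciferase reporter. Copper sulfate 700 uM final, 20 hr ambient incubation, luminescent detection after 10 min with reagent.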
IL-1B inflam inh: inhibitors of inflammasome signaling (IL-1 beta secretion); THP-1 LPS/ATP IL-1B secretion, AlphaLISA, 16 h; stronger effect = lower value; activity change, % at 57.5 µM; 4.7% of 360,000 active; AID 743279; in the data active = activity change below about -50%; inconclusive = mostly about -30% to -49%
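Secreted IL-1B measured by AlphaLISA bead assay after 16 h compound exposure of THP-1 cells; compounds (final up to 57.5 uM) added 1 h before LPS (250 ng/mL) and ATP (1.25 mM) stimulation; lower signal means less secretion.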
VP16 counter: counter-screen for ROR gamma inhibitors: Gal4-VP16 reporter | 3.5% of 310,000 active | Potency, µM (doses to about 53.6 µM), inactives show top-dose activity, negative = inhibition, hits mostly inhibitors | Drosophila S2 Gal4-VP16 UAS-luciferase, luminescence, 20 h | AID 2546;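 note: Gal4-VP16 expression switched on by copper sulfate through the metallothionein promoter; potency is the fitted concentration of half-maximal effect; nearly all actives have a fitted effect of over 50% in size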
LDHA inh: blocks human lactate dehydrogenase A; P00338; purified LDHA, NADH/diaphorase-resazurin fluorescence; stronger effect = lower value; activity change, % (values are at about 110 or 230 µM); 0.15% of 480,000 active; in the data active = activity change below about -30%; inconclusive = mostly about -25% to -30%;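 note: plate controls were DMSO wells for no effect and wells without enzyme for full effect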
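Resorufin fluorescence (ex540/em590), read at 0 and 20 min after diaphorase/resazurin addition, reports the NADH left after a 5 min room-temperature reaction of 2 nM human LDH5 with 0.06 mM NADH and 0.2 mM pyruvate.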
* hit, by the source's call; [ ] = another dose, or the depositor's remark. Unless noted, calls come from the whole dose curve; as a rule, active = well fitted curve in the direction sought with a large enough effect; inconclusive = small, poorly fitted or top-dose-only effect, or another doubt; inactive = no such curve, though single readings can be large; an effect the other way counts as inactive or inconclusive. Unless noted, % is set by controls: 0 for no effect and ±100 for the full control effect.

`CCCc1ccc(OCc2ccc(C(=O)N3CCCC3)o2)cc1` gave TDP1 cell noCPT 20.6µM*, TDP1 cell CPT inconclusive, RORg inh inconclusive, IL-1B inflam inh 19.1, VP16 counter -25.4% and LDHA inh -5.2.
`O=[N+]([O-])c1ccc(N2CCN(S(=O)(=O)c3ccc4ccccc4c3)CC2)c2ncccc12` gave LDHA inh -16.0.
`COc1ccc(C(C)(C)C)cc1NC(=O)C1CC=CCC1C(=O)O` (configuration not stated) gave TDP1 cell noCPT 14.6µM*, TDP1 cell CPT inconclusive, RORg inh 11.5%, IL-1B inflam inh 26.6, VP16 counter 2.8% and LDHA inh 4.9.
For COc1ccc(C(CC(=O)Nc2cccc(-c3ccno3)c2)n2cccc2)cc1 (configuration not stated) the results were LDHA inh 2.1.
`O=C(Nc1nc2ccccc2[nH]1)c1ccc(S(=O)(=O)N2CCOCC2)cc1` gave TDP1 cell noCPT inconclusive, TDP1 cell CPT inconclusive, RORg inh 10.8%, IL-1B inflam inh 17.8, VP16 counter inconclusive and LDHA inh -16.1.
`Cc1nc2ccc(Cl)cc2cc1C(=O)NCc1cccnc1OC(C)C` gave LDHA inh -1.9.
Cc1cc(Cl)ccc1NC(=O)Cn1cnc2c1c(=O)n(C)c(=O)n2C was read as LDHA inh -25.0.
For COc1ccc(CCNC(=O)CCn2c(=O)c3ccccc3n(Cc3ccccc3)c2=O)cc1OC the results were TDP1 cell noCPT 18.4µM*, TDP1 cell CPT inconclusive and LDHA inh -10.9.
C=CCN1C(=O)S/C(=C/c2cn(CC(=O)O)c3ccccc23)C1=O was read as LDHA inh -3.1.
`COc1ccc(CNc2ncnc3ccc(-c4ccccc4OC)cc23)c(OC)c1` gave TDP1 cell noCPT inconclusive, TDP1 cell CPT inconclusive, RORg inh -5.4% and VP16 counter -10.2%.
Screening CC(C)(C)OC(=O)N1CCC(NC(=O)c2nc[nH]c2C(=O)NCc2ccccc2)CC1 returned TDP1 cell noCPT 23.1µM*, TDP1 cell CPT inconclusive, IL-1B inflam inh -1.9 and LDHA inh 0.1.
Screening COc1cccc(Cn2c(=O)cc(C)c3c(C)nn(-c4ccc(C)cc4)c32)c1 returned TDP1 cell noCPT 18.4µM*, TDP1 cell CPT 20.6µM* and LDHA inh -3.0.
Screening CCN(CC)S(=O)(=O)c1ccc(NC(=O)Cc2nn(C)c(=O)c3ccccc23)cc1 returned LDHA inh -9.8.
`Cc1n[nH]c(=S)n1/N=C/c1ccccc1` gave TDP1 cell noCPT -1.6%, TDP1 cell CPT -10.0%, RORg inh inconclusive, IL-1B inflam inh 28.6, VP16 counter inconclusive and LDHA inh -7.7.
`CC(=N)c1c(O)c2ccccc2oc1=O` gave TDP1 cell noCPT 14.2%, TDP1 cell CPT -6.6%, RORg inh 1.9%, IL-1B inflam inh inconclusive, VP16 counter 21.9% and LDHA inh -3.2.
For COc1ccc(C#Cc2c(-c3ccc(OC)cc3)oc3ccc(-c4ccc(OC)cc4)cc23)cc1 the results were TDP1 cell noCPT -4.0%, TDP1 cell CPT -22.6%, IL-1B inflam inh 6.5 and LDHA inh -1.3.
